The structures appear in SMILES notation. Calls of active or inactive are those of the source. How the source made its calls: active means hit-call score of the fitted dose curve at least 0.9, where 1 is the maximum; inactive means score below 0.9.

Among the data in PubChem BioAssay (EPA / NIEHS) are outcome and AC50 values, retold here.

Chain of Tumor necrosis factor (Homo sapiens) (P01375 whole entry, looked up): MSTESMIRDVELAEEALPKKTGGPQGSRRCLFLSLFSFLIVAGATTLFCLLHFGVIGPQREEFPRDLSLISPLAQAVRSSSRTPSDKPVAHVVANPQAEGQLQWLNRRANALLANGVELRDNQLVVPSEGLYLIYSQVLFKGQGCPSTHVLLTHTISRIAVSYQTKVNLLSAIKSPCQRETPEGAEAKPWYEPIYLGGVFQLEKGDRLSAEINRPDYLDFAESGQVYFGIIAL

Read-out in the test: Tumor necrosis factor (Homo sapiens) (UniProt P01375)
The test is described as follows: BSK_LPS_TNFa: BioMAP Diversity Plus: LPS Assay for Tumour Necrosis Factor alpha (TNFa) Biomarker Activity (AID 2283085).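 On AC50: TNFa protein level quantified by ELISA in the co-culture.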 As to conditions: primary human HUVEC with PBMC; actives raise or lower the signal. The method in brief:
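HUVEC/PBMC co-culture, LPS-stimulated; 24 h post-dose; TNFa by ELISA; gain or loss of signal fitted bidirectionally vs DMSO baseline.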
For `Cc1cc(C)nc(Nc2ccccc2)n1`, the outcome was inactive. For the compound `CC(C)Nc1nc(Cl)nc(NC(C)C)n1`, the AC50 was 7.35 µM (active).

As to `CO/N=C(/C1=NOCCO1)c1ccccc1Oc1ncnc(Oc2ccccc2Cl)c1F`, the outcome was inactive. `CNC(=O)Oc1cccc2ccccc12`: the result was inactive. As to `COC(=O)c1c(C(F)F)nc(C(F)(F)F)c(C2=NCCS2)c1CC(C)C`, the AC50 was 8.66 µM (active). `CC(C)(C)C(=O)C(Oc1ccc(Cl)cc1)n1cncn1` (stereo unspecified): the result was inactive. On the same count and under the same terms, the entry for `Clc1nc(Cl)nc(Nc2ccccc2Cl)n1` is “inactive”. For `CCCCOCN(C(=O)CCl)c1c(CC)cccc1CC`, the AC50 is 35.1 µM (active). With `CCOc1nc(F)cc2nc(S(=O)(=O)Nc3c(Cl)cccc3Cl)nn12`, the result was inactive. The same measure, in the same setting: the entry for `Cc1c(COC(=O)[C@@H]2[C@H](/C=C(\Cl)C(F)(F)F)C2(C)C)cccc1-c1ccccc1` is “inactive”; for `Nc1c(Cl)c(Cl)nc(C(=O)O)c1Cl` it is “inactive”; for `O=C(O)c1c(Cl)ccc2cc(Cl)cnc12` it is “inactive”. For `C=C(C)CN(CC)c1c([N+](=O)[O-])cc(C(F)(F)F)cc1[N+](=O)[O-]`, the AC50 is 5.11 µM (active). With `CC(C)NC(=O)N1CC(=O)N(c2cc(Cl)cc(Cl)c2)C1=O`, the result was inactive. For `Cc1ccc(N=CN(C)C=Nc2ccc(C)cc2C)c(C)c1`, the AC50 is 33.6 µM (active).

`CCOP(=S)(OCC)Oc1nc(Cl)n(C(C)C)n1`: the result was inactive. In the case of `Cc1nc(N(C)C)nc(OC(=O)N(C)C)c1C`, the result was inactive. The same measure, in the same setting: the entry for `C=CCOC(=O)C(C)(C)OC(=O)c1cc(-n2c(=O)cc(C(F)(F)F)n(C)c2=O)ccc1Cl` is “inactive”; for `Nc1cnn(-c2ccccc2)c(=O)c1Cl` it is “inactive”. The same measure, in the same setting: next, `CCN(CC)C(=O)C(C)Oc1cccc2ccccc12` (stereo unspecified): “inactive”; `Nc1c(Cl)c(F)nc(OCC(=O)O)c1Cl`: “inactive”. As for `CCOP(=O)(OCC)Oc1nc(Cl)c(Cl)cc1Cl`, the AC50 is 35.9 µM (active). For `CSC(=O)c1c(C(F)F)nc(C(F)(F)F)c(C(=O)SC)c1CC(C)C`, the result was inactive. The same measure, in the same setting: next, `COP(=O)(OC)O/C(C)=C/C(=O)N(C)C`: “inactive”; `COc1cc(OC)nc(NC(=O)NS(=O)(=O)c2ncccc2OCC(F)(F)F)n1`: “inactive”; `CN=C=S`: “inactive”. As to `COc1cc(Cl)c(OC)cc1Cl`, the result was inactive. `OC(c1ccc(Cl)cc1)(c1ccc(Cl)cc1)C(Cl)(Cl)Cl`: the half-maximal activity concentration (AC50) was 30.8 µM (active).

For the compound `COC(=O)N(C(=O)N1CO[C@@]2(C(=O)OC)Cc3cc(Cl)ccc3C2=N1)c1ccc(OC(F)(F)F)cc1`, the result was inactive.

Turning to `CC(C)C1(C)N=C(c2ncccc2C(=O)O)NC1=O` (stereo unspecified), the result was inactive. Consider `CN/C(=N\[N+](=O)[O-])NCc1cnc(Cl)s1`, for which the outcome was inactive. On to `Cn1c(-c2ccccc2)cc(-c2ccccc2)[n+]1C`, for which the result was inactive. Same read-out and setting: the entry for `Clc1cccc(C(Cl)(Cl)Cl)n1` is “inactive”. Consider `COC(=O)NS(=O)(=O)c1ccc(N)cc1`, for which the outcome was inactive. On the same count and under the same terms, next, `Cc1cnc(C2=NC(C)(C(C)C)C(=O)N2)c(C(=O)O)c1` (stereo unspecified): “inactive”; `O=C(Nc1ccccc1-c1ccc(Cl)cc1)c1cccnc1Cl`: “inactive”.
